Results filed as inconclusive are left out. A call without a number means that no potency is given here. Unmarked numbers belong to inactive results. Calls of active or inactive are those of the source. Unless noted, calls come from the whole dose curve; as a rule, active = well fitted curve in the direction sought with a large enough effect; inconclusive = small, poorly fitted or top-dose-only effect, or another doubt; inactive = no such curve, though single readings can be large; an effect the other way counts as inactive or inconclusive.
How the values were obtained:
[1] = Primary qHTS for inhibitors of La Crosse Virus (LACV) - induced cell death in SH-SY5Y cells (AID 1508616);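 note: top concentration of the series differs between compounds; higher means more rescue of cells from virus-induced death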
In short: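 SH-SY5Y, 6000 cells/well; cpd via pin tool in DMSO; LACV 0.01 MOI; 6 d 37C 5% CO2; ATPLite, 5 min RT; luminescence normalized to ±virus DMSO controls.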

[2] = A High-Content qHTS Against Drug Library for the Identification of Small Molecules that Inhibit DYT1 Early Onset Primary Dystonia-Associated Cell Pathology (AID 1645839; calls by dose curve; note: potency is the fitted concentration of half-maximal effect)
In short: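 Induced EGFP-delE TorsinA cells are imaged after 48 h of compound treatment. Punctate fusion-protein distribution gives the %pathology value, while nuclei counts flag toxicity. Wild-type EGFP-hTOR1A cells define the normal pattern.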

[3] = target: Cytochrome P450 2D6 (Homo sapiens) (UniProt P10635); assay: Cytochrome P450 family 2 subfamily D member 6 (CYP2D6) small molecule antagonists: luciferase biochemical (cell-free) qHTS assay (AID 1645840; active = well fitted curve in the direction sought with a large enough effect in the repeat runs; an effect the other way counts as inactive or inconclusive; note: nearly all actives have a fitted effect of over 55% in size; note: potency is the fitted concentration of half-maximal effect)
In short: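 P450-Glo CYP2D6 system: proluciferin substrate converted by enzyme to luciferin, read by luminescence proportional to activity. Enzyme-substrate mix with compound 10 min at room temperature, then NADPH regeneration 1 h before detection reagent.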

[4] = target: Cytochrome P450 2C9 (Homo sapiens) (UniProt P11712); assay: Cytochrome P450 family 2 subfamily C member 9 (CYP2C9) small molecule antagonists: luciferase biochemical (cell-free) qHTS assay (AID 1645842; active = well fitted curve in the direction sought with a large enough effect in the repeat runs; an effect the other way counts as inactive or inconclusive; note: nearly all actives have a fitted effect of over 55% in size; note: potency is the fitted concentration of half-maximal effect)
In short: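 P450-Glo CYP2C9 system: proluciferin substrate with enzyme in mix containing 0.4% BSA, 10 min at room temperature, then NADPH regeneration solution added and incubated 1 h at 37C. Detection reagent stopped reaction; luminescence read after 20 min as RLU.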

[5] = Primary qHTS for inhibitors of nuclear receptor binding SET domain protein 2 (NSD2) in an isogenic RCH-ACV NSD2 p.E1099K mutant (9B) (AID 1645876); note: nearly all actives have a fitted effect of over 70% in size; note: potency is the fitted concentration of half-maximal effect
[6] = Primary qHTS for inhibitors of nuclear receptor binding SET domain protein 2 (NSD2) in an RCH-ACV wild type WT cells (2C) (AID 1645877); note: nearly all actives have a fitted effect of over 70% in size; note: potency is the fitted concentration of half-maximal effect
[7] = target: Calcium and integrin-binding protein 1 (Homo sapiens) (UniProt Q99828); assay: Primary qHTS for Identification of Calcium Integrin Binding Protein 1 (CIB1) Competitor (AID 1508620); note: potency is the fitted concentration of half-maximal effect
In short: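 Fluorescence polarization competition: CIB1-GST (1 uM final) preincubated with compound 15 min at room temperature, then FITC-labeled alphaIIb peptide (100 nM final) added for another 15 min. Polarization read at Ex 480/Em 540.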

[8] = Primary qHTS for small molecule stabilizers of the endoplasmic reticulum resident proteome: Secreted ER Calcium Modulated Protein (SERCaMP) assay (AID 1508630)
In short: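 The SH-SY5Y reporter protocol was run at 3 concentrations up to 38.3 uM (primary) or 11 concentrations (follow-up): 16 h compound, 100 nM thapsigargin for 4 h, then extracellular luciferase luminescence.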

[9] = target: Cytochrome P450 3A4 (Homo sapiens) (UniProt P08684); assay: Cytochrome P450 family 3 subfamily A member 4 (CYP3A4) small molecule antagonists: luciferase qHTS assay (AID 1645841; active = well fitted curve in the direction sought with a large enough effect in the repeat runs; an effect the other way counts as inactive or inconclusive; note: nearly all actives have a fitted effect of over 45% in size)
In short: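 P450-Glo CYP3A4 enzyme with proluciferin substrate was preincubated with DMSO-dissolved compounds for 10 min at room temperature. NADPH regeneration solution started a 1 h reaction. Detection reagent stopped it, and luminescence was read after 20 min.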

[10] = Counterscreen qHTS for small molecule stabilizers of the endoplasmic reticulum resident proteome: GLuc-NoTag assay (AID 1508627); note: series mostly up to about 76 µM
In short: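 Secreted GLuc lacking the SERCaMP modification is measured in SH-SY5Y cells exposed to compound for 19 h and then to thapsigargin (100 nM, 4 h) to deplete ER calcium; hits retested at 11 concentrations, up to 76.6 uM.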

[11] = Cell Viability qHTS for small molecule stabilizers of the endoplasmic reticulum resident proteome (AID 1508629); details: cell viability counter-screen, 100 nM thapsigargin for final 4 h;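 note: human SH-SY5Y neuroblastoma cells carrying the GLuc-SERCaMP reporter; compound exposure about 46 h in total before the viability read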
[12] = Confirmatory qHTS for small molecule stabilizers of the endoplasmic reticulum resident proteome: Secreted ER Calcium Modulated Protein (SERCaMP) assay (AID 1508628); note: series mostly up to about 76 µM; nearly all actives have a fitted effect of over 40% in size
In short: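 Reporter secretion upon ER calcium depletion (100 nM thapsigargin, 4 h, 37C) is measured as medium luminescence with coelenterazine, after 16 h compound pretreatment of SH-SY5Y-GLuc-SERCaMP cells; primary at three concentrations up to 38.3 uM, follow-up at 11 (up to 76.6 uM).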

[13] = target: Rap guanine nucleotide exchange factor 3 (Homo sapiens) (UniProt O95398); assay: Confirmatory qHTS for antagonist of cAMP-regulated guanine nucleotide exchange factor 3 (EPAC1) (AID 1645880); note: nearly all actives have a fitted effect of over 55% in size
In short: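 Released BODIPY-GDP fluoresces less than Rap1-bound BODIPY-GDP; the signal is followed at 480/540 nm at 5-min intervals over 30 min, after 5 min at room temperature. Reactions contain 100 nM EPAC1, 250 nM RAP1B-BODIPY-GDP and 50 uM GDP; results are normalized to ATA and DMSO.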

[14] = target: Rap guanine nucleotide exchange factor 3 (Homo sapiens) (UniProt O95398); assay: Confirmatory qHTS for agonist of cAMP-regulated guanine nucleotide exchange factor 3 (EPAC1) (AID 1645881);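 note: EPAC1 catalysed release of BODIPY-GDP from Rap1B seen as fluorescence loss; nearly all actives have a fitted effect of over 75% in size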
[15] = target: Rap guanine nucleotide exchange factor 4 (Homo sapiens) (UniProt Q8WZA2); assay: Confirmatory qHTS for antagonist of cAMP-regulated guanine nucleotide exchange factor 4 (EPAC2) (AID 1645885); note: nearly all actives have a fitted effect of over 25% in size
Chain of Rap guanine nucleotide exchange factor 4 (Homo sapiens) (Q8WZA2 whole entry, looked up): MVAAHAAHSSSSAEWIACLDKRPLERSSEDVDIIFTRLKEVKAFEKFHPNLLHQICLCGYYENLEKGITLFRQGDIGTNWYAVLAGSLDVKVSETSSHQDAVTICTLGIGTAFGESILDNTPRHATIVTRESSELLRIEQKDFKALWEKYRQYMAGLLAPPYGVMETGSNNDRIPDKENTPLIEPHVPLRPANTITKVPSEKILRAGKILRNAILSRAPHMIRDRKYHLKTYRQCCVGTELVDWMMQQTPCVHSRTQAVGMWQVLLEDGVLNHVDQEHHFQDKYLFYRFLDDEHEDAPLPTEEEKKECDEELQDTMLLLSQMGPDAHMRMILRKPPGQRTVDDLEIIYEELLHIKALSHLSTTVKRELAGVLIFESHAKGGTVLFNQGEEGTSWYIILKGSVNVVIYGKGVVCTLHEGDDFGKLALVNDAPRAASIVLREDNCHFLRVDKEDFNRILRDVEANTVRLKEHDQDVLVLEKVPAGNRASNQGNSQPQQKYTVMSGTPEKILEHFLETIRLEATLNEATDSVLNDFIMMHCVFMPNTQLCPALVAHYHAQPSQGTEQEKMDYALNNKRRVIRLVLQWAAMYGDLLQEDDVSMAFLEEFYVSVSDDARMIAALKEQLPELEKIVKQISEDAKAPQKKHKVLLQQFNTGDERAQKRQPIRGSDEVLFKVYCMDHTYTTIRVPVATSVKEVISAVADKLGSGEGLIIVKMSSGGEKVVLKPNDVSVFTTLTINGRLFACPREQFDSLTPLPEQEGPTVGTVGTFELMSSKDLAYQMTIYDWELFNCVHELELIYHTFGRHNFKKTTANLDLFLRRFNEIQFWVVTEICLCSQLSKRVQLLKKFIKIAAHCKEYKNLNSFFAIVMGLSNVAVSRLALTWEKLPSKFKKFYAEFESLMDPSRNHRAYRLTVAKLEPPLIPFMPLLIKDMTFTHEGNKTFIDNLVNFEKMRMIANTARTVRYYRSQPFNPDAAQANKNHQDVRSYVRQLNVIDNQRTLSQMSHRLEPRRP

Chain of Calcium and integrin-binding protein 1 (Homo sapiens) (Q99828 whole entry, looked up): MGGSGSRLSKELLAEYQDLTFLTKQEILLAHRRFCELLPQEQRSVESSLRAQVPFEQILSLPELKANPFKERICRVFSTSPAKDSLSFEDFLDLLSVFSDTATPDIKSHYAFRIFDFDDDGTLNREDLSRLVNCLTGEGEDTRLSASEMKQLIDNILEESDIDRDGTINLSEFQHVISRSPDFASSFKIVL
Chain of Cytochrome P450 2D6 (Homo sapiens) (P10635 whole entry, looked up): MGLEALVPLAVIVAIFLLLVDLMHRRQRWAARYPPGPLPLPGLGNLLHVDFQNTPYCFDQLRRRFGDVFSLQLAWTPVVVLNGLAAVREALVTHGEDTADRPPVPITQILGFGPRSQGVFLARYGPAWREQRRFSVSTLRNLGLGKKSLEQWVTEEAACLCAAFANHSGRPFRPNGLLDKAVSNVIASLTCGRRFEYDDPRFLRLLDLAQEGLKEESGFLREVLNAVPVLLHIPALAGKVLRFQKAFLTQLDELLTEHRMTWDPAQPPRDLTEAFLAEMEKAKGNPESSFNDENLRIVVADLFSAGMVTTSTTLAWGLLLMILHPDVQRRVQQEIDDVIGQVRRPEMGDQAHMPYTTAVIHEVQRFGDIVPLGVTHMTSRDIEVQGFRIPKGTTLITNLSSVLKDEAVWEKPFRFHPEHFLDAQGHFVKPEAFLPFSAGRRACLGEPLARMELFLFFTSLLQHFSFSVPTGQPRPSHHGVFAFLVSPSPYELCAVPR
Chain of Cytochrome P450 2C9 (Homo sapiens) (P11712 whole entry, looked up): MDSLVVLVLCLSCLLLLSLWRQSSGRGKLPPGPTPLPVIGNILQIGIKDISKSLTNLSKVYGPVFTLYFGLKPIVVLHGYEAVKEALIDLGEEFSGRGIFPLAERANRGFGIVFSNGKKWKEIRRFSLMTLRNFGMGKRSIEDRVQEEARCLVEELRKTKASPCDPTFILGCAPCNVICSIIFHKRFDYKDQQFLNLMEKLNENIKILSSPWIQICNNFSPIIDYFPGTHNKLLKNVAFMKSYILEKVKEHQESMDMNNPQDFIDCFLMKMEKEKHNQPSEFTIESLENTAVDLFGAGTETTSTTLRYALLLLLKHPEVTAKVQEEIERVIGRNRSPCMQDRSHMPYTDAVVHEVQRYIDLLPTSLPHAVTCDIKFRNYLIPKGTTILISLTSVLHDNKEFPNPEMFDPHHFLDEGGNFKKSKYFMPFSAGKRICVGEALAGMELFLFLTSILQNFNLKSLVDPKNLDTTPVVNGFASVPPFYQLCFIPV
Chain of Cytochrome P450 3A4 (Homo sapiens) (P08684 whole entry, looked up): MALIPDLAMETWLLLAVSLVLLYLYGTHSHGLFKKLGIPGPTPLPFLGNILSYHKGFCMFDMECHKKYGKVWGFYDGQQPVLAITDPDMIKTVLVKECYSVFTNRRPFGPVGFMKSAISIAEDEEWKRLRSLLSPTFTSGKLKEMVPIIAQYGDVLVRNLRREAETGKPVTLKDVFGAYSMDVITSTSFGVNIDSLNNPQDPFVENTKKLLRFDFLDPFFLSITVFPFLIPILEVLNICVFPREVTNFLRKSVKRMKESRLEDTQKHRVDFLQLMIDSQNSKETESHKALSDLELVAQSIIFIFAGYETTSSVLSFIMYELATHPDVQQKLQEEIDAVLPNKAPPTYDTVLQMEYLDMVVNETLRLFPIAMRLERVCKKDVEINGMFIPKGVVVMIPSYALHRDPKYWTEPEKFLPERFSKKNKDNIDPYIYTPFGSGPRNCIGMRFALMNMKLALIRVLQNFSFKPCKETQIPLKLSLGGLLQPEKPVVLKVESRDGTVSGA
Chain of Rap guanine nucleotide exchange factor 3 (Homo sapiens) (O95398 whole entry, looked up): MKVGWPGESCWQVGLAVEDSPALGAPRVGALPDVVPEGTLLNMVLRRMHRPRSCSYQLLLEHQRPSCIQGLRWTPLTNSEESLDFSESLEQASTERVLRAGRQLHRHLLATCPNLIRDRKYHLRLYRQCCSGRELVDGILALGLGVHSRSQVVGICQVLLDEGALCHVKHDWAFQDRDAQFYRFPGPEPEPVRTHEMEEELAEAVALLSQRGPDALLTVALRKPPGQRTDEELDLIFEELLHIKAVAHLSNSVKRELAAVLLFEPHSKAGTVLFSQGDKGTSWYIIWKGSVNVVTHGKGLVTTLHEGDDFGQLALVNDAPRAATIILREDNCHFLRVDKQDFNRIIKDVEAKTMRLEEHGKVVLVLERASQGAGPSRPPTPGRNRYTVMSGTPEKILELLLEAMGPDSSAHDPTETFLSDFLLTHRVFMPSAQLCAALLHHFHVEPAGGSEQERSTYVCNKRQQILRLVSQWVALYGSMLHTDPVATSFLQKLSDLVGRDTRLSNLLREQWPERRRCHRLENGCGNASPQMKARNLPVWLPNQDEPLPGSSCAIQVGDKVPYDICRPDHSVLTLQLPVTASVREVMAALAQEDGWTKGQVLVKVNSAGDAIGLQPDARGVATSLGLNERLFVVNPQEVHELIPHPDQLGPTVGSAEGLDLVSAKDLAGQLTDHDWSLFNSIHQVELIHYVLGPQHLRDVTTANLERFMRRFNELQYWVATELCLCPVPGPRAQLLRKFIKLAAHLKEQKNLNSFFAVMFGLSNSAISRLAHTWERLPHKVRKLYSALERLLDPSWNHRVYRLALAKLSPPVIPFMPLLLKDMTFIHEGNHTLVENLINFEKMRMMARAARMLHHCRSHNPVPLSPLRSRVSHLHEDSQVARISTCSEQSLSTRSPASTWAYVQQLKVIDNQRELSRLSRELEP

CC(=O)N(c1onc(C)c1C)S(=O)(=O)c1ccc(N)cc1
outcome [1]: inactive | Potency [2]: inactive | Potency [3]: inactive | Potency [4]: inactive | Potency [5]: inactive | Potency [6]: inactive

Nc1ccc(O)cc1
outcome [1]: inactive | Potency [2]: inactive | Potency [3]: 6.17 µM (active) | Potency [5]: inactive | Potency [6]: inactive

CC(=O)N(CC(=O)N(C)C)c1ccccc1
Potency [7]: inactive | Potency [8]: inactive | Potency [2]: inactive | Potency [3]: inactive | Potency [9]: inactive | Potency [5]: inactive | Potency [6]: inactive

C[C@H](N)C(=O)N[C@@H](C)C(=O)NC1[C@H]2CN(c3nc4c(cc3F)c(=O)c(C(=O)O)cn4-c3ccc(F)cc3F)C[C@@H]12 (stereo partly specified)
Potency [7]: inactive | Potency [10]: inactive | max response [11]: -5.88% | Potency [2]: inactive | Potency [3]: inactive | Potency [9]: inactive | Potency [4]: inactive | Potency [5]: 7.5 µM (active) | Potency [6]: 6.68 µM (active)

CSc1ccc(/C=C2/C(C)=C(CC(=O)O)c3cc(F)ccc32)cc1
outcome [1]: inactive | Potency [4]: inactive | Potency [5]: inactive | Potency [6]: inactive

Cc1oc(-c2ccccc2)nc1CCC(=O)c1ccc(CC2SC(=O)NC2=O)cc1 (stereo unspecified)
Potency [7]: inactive | Potency [8]: inactive

CCCCCC1Nc2cc(C(F)(F)F)c(S(N)(=O)=O)cc2S(=O)(=O)N1 (stereo unspecified)
Potency [7]: inactive | Potency [8]: inactive | Potency [3]: 3.89 µM (active) | Potency [9]: inactive | Potency [4]: 1.95 µM (active) | Potency [5]: inactive | Potency [6]: inactive

Cc1onc(-c2c(Cl)cccc2Cl)c1C(=O)Cl
Potency [7]: inactive | Potency [8]: inactive | Potency [2]: inactive | Potency [3]: inactive | Potency [5]: inactive | Potency [6]: inactive

CC(C)(C)c1ccc(O)c(O)c1
Potency [7]: inactive | Potency [10]: inactive | Potency [2]: 31.6 µM (active) | Potency [5]: 2.17 µM (active) | Potency [6]: 2.17 µM (active)

CO[C@@H]1[C@@H](OC)[C@H](C)[C@@](O)(CC(=O)O)O[C@H]1[C@H](C)[C@H]1O[C@@]2(CC[C@@](C)([C@H]3CC[C@@](C)([C@@H]4O[C@@H]([C@H]5O[C@](C)(O)[C@H](C)C[C@@H]5C)C[C@@H]4OC4C[C@H](OC)[C@@H](OC)[C@H](C)O4)O3)O2)C[C@H](O)[C@H]1C (stereo partly specified)
Potency [7]: inactive | Potency [8]: inactive | Potency [4]: inactive | Potency [5]: 0.596 µM (active) | Potency [6]: 0.531 µM (active)

CCc1cccc2c(CCO)c[nH]c12
Potency [7]: inactive | Potency [2]: inactive | Potency [4]: inactive | Potency [5]: inactive | Potency [6]: inactive

CC(C)(C)C1CCC(CC2=C(O)c3ccccc3C(=O)C2=O)CC1 (stereo unspecified)
Potency [7]: inactive | Potency [2]: inactive | Potency [4]: 3.89 µM (active) | Potency [5]: 7.5 µM (active) | Potency [6]: 9.44 µM (active)

CCOC(=O)Cn1cccc1-c1nc(-c2ccc(OC)cc2)c(-c2ccc(OC)cc2)s1
Potency [7]: inactive | Potency [8]: inactive | Potency [3]: inactive | Potency [6]: inactive

O=c1[nH]sc2cc(Cl)ccc12
Potency [7]: 3.55 µM (active) | Potency [2]: inactive | Potency [3]: inactive

[O-][n+]1cccc(/C(Cl)=N/OC[C@@H](O)CN2CCCCC2)c1
Potency [7]: inactive | Potency [2]: inactive | Potency [4]: inactive | Potency [5]: inactive | Potency [6]: inactive

Nc1cccc2c(N)cccc12
Potency [12]: inactive | Potency [3]: 2.99 µM (active) | Potency [4]: 18.9 µM (active) | Potency [5]: 24.3 µM (active) | Potency [6]: 3.86 µM (active) | Potency [13]: inactive | Potency [14]: inactive | Potency [15]: inactive

CC1(C)S[C@@H]2[C@H](NC(=O)C(c3ccccc3)S(=O)(=O)O)C(=O)N2[C@H]1C(=O)O (stereo partly specified)
Potency [7]: inactive | Potency [2]: inactive | Potency [3]: inactive | Potency [4]: inactive | Potency [5]: inactive | Potency [6]: inactive

Cn1cc(S(C)=O)c(=O)c2ccc(F)cc21 (stereo unspecified)
Potency [7]: inactive | Potency [3]: inactive | Potency [4]: inactive | Potency [5]: inactive | Potency [6]: inactive

NC(=O)NS(=O)(=O)c1ccc(Cl)cc1
Potency [7]: inactive | Potency [2]: inactive | Potency [3]: inactive

CC(=O)Nc1ccn(C2COC(COC(=O)c3ccccc3)O2)c(=O)n1 (stereo unspecified)
Potency [7]: inactive | Potency [2]: inactive | Potency [3]: inactive | Potency [4]: inactive | Potency [5]: 10.6 µM (active) | Potency [6]: 5.31 µM (active)

C/C(=N\O)[C@@H](C)NCC(C)(C)CN[C@H](C)/C(C)=N/O
Potency [7]: inactive | Potency [2]: inactive | Potency [4]: inactive | Potency [5]: inactive | Potency [6]: inactive

— PubChem BioAssay (NCATS)
